Laboratory results published in PubChem BioAssay (Tox21).
Values without a mark were called inactive. Results filed as inconclusive are left out. Where a call stands in place of a potency, no number is given. Active and inactive are the calls of the source. Calls follow the shape of the dose curve; as a rule, active = well fitted curve in the direction sought with a large enough effect in the repeat runs; inconclusive = weak or mixed curves; inactive = no such curve, though single readings can be large; an effect the other way counts as inactive or inconclusive.

Tests used:
[1] = A CellTox Green Cytotoxicity Assay to monitor cytotoxicity in HEK293 cells - 24 hour (AID 1224875); also: nearly all actives have a fitted effect of over 45% in size; also: potency is read from the fitted curve at half-maximal effect
In short: (§1)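 Fluorescence intensity, read at 0, 8, 16, 24, 32 and 40 h of compound treatment, reflected dye binding to DNA of dead HEK293 cells; compounds (23 nL, DMSO) were added 5 h after plating cells with reagent.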

[2] = A CellTox Green Cytotoxicity Assay to monitor cytotoxicity in HepG2 cells - 16 hour (AID 1224876); also: nearly all actives have a fitted effect of over 45% in size
In short: (§2)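 Using 1536-well format, dye-containing HepG2 suspension was seeded, allowed 5 h at 37 C/5% CO2, dosed by pintool with compounds, positive and negative controls, and imaged for fluorescence across 40 h.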

[3] = qHTS RealTime-Glo MT Cell Viability Assay in HepG2 cells - 32 hour (AID 1224877); also: nearly all actives have a fitted effect of over 55% in size; also: potency is read from the fitted curve at half-maximal effect
In short: (§3)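 Viability was tracked continuously by NanoLuc luminescence from prosubstrate reduced by living HepG2 cells, at successive time points over 40 h of compound exposure. Cells with reagent were preincubated 5 h at 37 °C before compound addition.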

[4] = A CellTox Green Cytotoxicity Assay to monitor cytotoxicity in HepG2 cells - 24 hour (AID 1224878); also: nearly all actives have a fitted effect of over 45% in size; also: potency is read from the fitted curve at half-maximal effect
In short: as §2

[5] = A CellTox Green Cytotoxicity Assay to monitor cytotoxicity in HepG2 cells - 40 hour (AID 1224879); also: nearly all actives have a fitted effect of over 40% in size; also: potency is read from the fitted curve at half-maximal effect
In short: as §2

[6] = qHTS RealTime-Glo MT Cell Viability Assay in HEK293 cells - 0 hour (AID 1224880); also: nearly all actives have a fitted effect of over 45% in size; also: potency is read from the fitted curve at half-maximal effect
In short: (§4)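 Viable HEK293 cells reduce a cell-permeant prosubstrate; the product diffuses out and is consumed by NanoLuc in the medium to give light. Compounds went in after a 5 h incubation and plates were read over the treatment course.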

[7] = A CellTox Green Cytotoxicity Assay to monitor cytotoxicity in HEK293 cells - 32 hour (AID 1224881); also: nearly all actives have a fitted effect of over 40% in size; also: potency is read from the fitted curve at half-maximal effect
In short: as §1

[8] = A CellTox Green Cytotoxicity Assay to monitor cytotoxicity in HepG2 cells - 0 hour (AID 1224882); also: nearly all actives have a fitted effect of over 35% in size
In short: as §2

[9] = A CellTox Green Cytotoxicity Assay to monitor cytotoxicity in HepG2 cells - 32 hour (AID 1224883); also: nearly all actives have a fitted effect of over 50% in size; also: potency is read from the fitted curve at half-maximal effect
In short: as §2

[10] = qHTS RealTime-Glo MT Cell Viability Assay in HepG2 cells - 16 hour (AID 1224885); also: nearly all actives have a fitted effect of over 50% in size
In short: as §3

[11] = qHTS RealTime-Glo MT Cell Viability Assay in HEK293 cells - 24 hour (AID 1224886); also: nearly all actives have a fitted effect of over 50% in size; also: potency is read from the fitted curve at half-maximal effect
In short: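 Viability tracked continuously by luminescence as live cells reduce a prosubstrate for NanoLuc; HEK293 cells preincubated 5 h, compound-treated at 37 C, and read at 0, 8, 16, 24, 32 and 40 h.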

[12] = qHTS RealTime-Glo MT Cell Viability Assay in HEK293 cells - 8 hour (AID 1224887); also: nearly all actives have a fitted effect of over 50% in size; also: potency is read from the fitted curve at half-maximal effect
In short: as §4

[13] = A CellTox Green Cytotoxicity Assay to monitor cytotoxicity in HEK293 cells - 16 hour (AID 1224888); also: nearly all actives have a fitted effect of over 35% in size; also: potency is read from the fitted curve at half-maximal effect
In short: as §1

[14] = qHTS RealTime-Glo MT Cell Viability Assay in HepG2 cells - 0 hour (AID 1224889); also: nearly all actives have a fitted effect of over 50% in size; also: potency is read from the fitted curve at half-maximal effect
In short: as §3

[15] = A CellTox Green Cytotoxicity Assay to monitor cytotoxicity in HepG2 cells - 8 hour (AID 1224890); also: nearly all actives have a fitted effect of over 45% in size
In short: as §2

[16] = qHTS assay to identify small molecule antagonists of the estrogen receptor alpha (ER-alpha) signaling pathway using the BG1 cell line in the presence of 0.1 nM 17-beta-estradiol - cell viability counter screen (AID 1259241); also: nearly all actives have a fitted effect of over 40% in size
In short: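 Cytotoxicity counter-screen: live-cell protease activity measured by fluorescence (30 min reagent step) in the same wells. Cells were VM7Luc4E2 with endogenous ER-alpha and ERE-driven luciferase, treated 22 hr at 37C alongside 0.1 nM 17beta-estradiol final.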

[17] = qHTS assay to identify small molecule antagonists of the androgen receptor (AR) signaling pathway using the MDA cell line in the presence of 0.5 nM R1881 - cell viability counter screen (AID 1259242); also: nearly all actives have a fitted effect of over 45% in size; also: potency is read from the fitted curve at half-maximal effect
In short: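 Viability of MDA-kb2 cells was multiplexed with the luciferase AR readout; after 16 hr with compounds and R1881 at 0.5 nM final, CellTiter-Fluor fluorescence was recorded.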

[18] = A CellTox Green Cytotoxicity Assay to monitor cytotoxicity in HEK293 cells - 8 hour (AID 1224884); also: nearly all actives have a fitted effect of over 35% in size
In short: as §1

[19] = molecular target: Androgen receptor (Homo sapiens) (UniProt P10275); test: qHTS assay to identify small molecule antagonists of the androgen receptor (AR) signaling pathway using the MDA cell line in the presence of 0.5 nM R1881 (AID 1259243); also: nearly all actives have a fitted effect of over 50% in size; also: potency is read from the fitted curve at half-maximal effect
In short: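 Reporter cells cultured without CO2 receive test chemicals, then 0.5 nM R1881 final; after 16 hr at 37C, ONE-Glo is added and light output recorded.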

Androgen receptor (Homo sapiens), sequence (P10275 whole entry, looked up): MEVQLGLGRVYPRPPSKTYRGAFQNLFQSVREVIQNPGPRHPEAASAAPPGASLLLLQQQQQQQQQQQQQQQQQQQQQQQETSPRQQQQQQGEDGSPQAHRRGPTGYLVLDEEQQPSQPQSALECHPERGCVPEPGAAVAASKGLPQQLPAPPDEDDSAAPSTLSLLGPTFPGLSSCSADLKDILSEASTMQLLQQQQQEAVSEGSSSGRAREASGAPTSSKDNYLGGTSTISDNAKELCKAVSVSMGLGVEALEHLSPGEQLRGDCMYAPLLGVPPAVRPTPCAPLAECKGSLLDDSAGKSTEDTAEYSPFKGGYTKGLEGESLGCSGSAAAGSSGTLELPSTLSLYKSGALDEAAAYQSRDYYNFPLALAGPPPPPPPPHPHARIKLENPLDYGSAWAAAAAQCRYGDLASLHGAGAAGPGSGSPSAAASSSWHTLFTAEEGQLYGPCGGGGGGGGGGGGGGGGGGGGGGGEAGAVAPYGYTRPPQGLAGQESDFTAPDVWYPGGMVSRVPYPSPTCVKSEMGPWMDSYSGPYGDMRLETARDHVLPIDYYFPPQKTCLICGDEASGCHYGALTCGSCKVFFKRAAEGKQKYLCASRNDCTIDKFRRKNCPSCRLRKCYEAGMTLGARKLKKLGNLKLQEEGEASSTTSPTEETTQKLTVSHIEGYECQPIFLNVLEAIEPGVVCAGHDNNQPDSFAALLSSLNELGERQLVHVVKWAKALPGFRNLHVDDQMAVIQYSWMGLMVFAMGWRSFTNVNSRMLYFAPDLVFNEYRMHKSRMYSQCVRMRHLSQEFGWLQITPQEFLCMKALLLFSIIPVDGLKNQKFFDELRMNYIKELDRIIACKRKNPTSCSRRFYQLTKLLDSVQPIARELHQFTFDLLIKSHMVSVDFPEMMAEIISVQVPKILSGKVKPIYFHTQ

SMILES | Potency [1] | Potency [2] | Potency [3] | Potency [4] | Potency [5] | Potency [6] | Potency [7] | Potency [8] | Potency [9] | Potency [10] | Potency [11] | Potency [12] | Potency [13] | Potency [14] | Potency [15] | Potency [16] | Potency [17] | Potency [18] | Potency [19]
CC(C)=CCCC(C)CC=O (stereo not given) | inactive | inactive | inactive | inactive | inactive | inactive | inactive | inactive | inactive | inactive | inactive | inactive | inactive | inactive | inactive | inactive | inactive |  | 
O=C=NC1CCC(CC2CCC(N=C=O)CC2)CC1 (stereo not given) |  | inactive | inactive | inactive | inactive | inactive | 54.9 µM (active) | inactive | inactive | inactive | inactive | inactive | inactive | inactive | inactive | inactive |  | inactive | 
CC(C)(C)c1cc(O)c(C(C)(C)C)cc1O | inactive |  | inactive |  | inactive | inactive | inactive | inactive | inactive | inactive | 21.9 µM (active) | 15.5 µM (active) | inactive | inactive | inactive |  | 54.5 µM (active) | inactive | 19.3 µM (active)
Cc1c(Cn2ccnc2)c2ccccc2n1CCC(=O)O | inactive | inactive | inactive | inactive | inactive | inactive | inactive | inactive | inactive | inactive | inactive | inactive | inactive | inactive | inactive |  | inactive |  | 
O=[N+]([O-])c1cc[n+]([O-])cc1 | inactive | inactive |  | inactive | inactive | inactive | inactive | inactive | inactive |  | inactive | inactive | inactive | inactive | inactive |  | inactive |  | 54.5 µM (active)
C1=Cc2ccccc2C1 | inactive | inactive | inactive | inactive | inactive | inactive | inactive | inactive | inactive | inactive | inactive | inactive | inactive | inactive | inactive | inactive | inactive |  | 
CN1CCC(=C2c3ccccc3CCc3sccc32)CC1 | inactive |  | inactive | 23.9 µM (active) | 23.9 µM (active) |  | inactive | inactive | 23.9 µM (active) | inactive | inactive | inactive | inactive | inactive | inactive | inactive | inactive | inactive | 
O=C(O)c1cccc(N(Cc2cccnc2)c2ccc(OC(F)F)c(OC(F)F)c2)c1 | inactive | inactive |  | inactive | inactive | 19.5 µM (active) | inactive | inactive | inactive |  | inactive | inactive | inactive | 17.4 µM (active) | inactive | inactive | inactive | inactive | 24.3 µM (active)
CCCC[C@H]1CN(CC2CCOCC2)C(=O)OC12CCN(C1(C)CCN(C(=O)c3c(C)ncnc3C)CC1)CC2 | inactive | inactive | inactive |  |  | inactive | inactive | inactive |  | inactive | inactive | inactive | inactive |  | inactive | inactive | inactive |  | 
COc1ccc([C@@H]2Sc3ccccc3N(CCN(C)C)C(=O)[C@@H]2OC(C)=O)cc1 | inactive | inactive | inactive | inactive | inactive | inactive | inactive | inactive | inactive | inactive | inactive | inactive | inactive | inactive | inactive |  | inactive |  | 
CC(=O)[C@@]1(O)CC[C@H]2[C@@H]3C[C@H](C)C4=CC(=O)CC[C@]4(C)[C@H]3CC[C@@]21C | inactive | inactive | inactive | inactive | inactive | 6.74 µM (active) | inactive | inactive | inactive | inactive |  |  | inactive | 1.51 µM (active) | inactive |  | inactive | inactive | 
CCCCc1cc2ccccc2c(OCCN(C)C)n1 |  |  | inactive |  |  | inactive | 21.3 µM (active) | inactive |  | inactive |  | inactive | inactive | inactive | inactive |  | inactive |  | 
CC(Cc1cccc(C(F)(F)F)c1)NCCOC(=O)c1ccccc1 (stereo not given) | inactive |  | inactive |  |  | inactive | 21.3 µM (active) | inactive |  | inactive |  |  | inactive | inactive |  | inactive | inactive | inactive | 
COCCCCCCCCOCCC[Si](C)(O[Si](C)(C)C)O[Si](C)(C)C | inactive | inactive | inactive | inactive | 21.9 µM (active) | inactive |  | inactive | 21.9 µM (active) | inactive | 2.45 µM (active) | inactive | inactive | inactive | inactive |  |  | inactive | 
COc1cc(C(C)(C)C)c(O)c(C(C)(C)C)c1 | 43.6 µM (active) |  | inactive |  |  | inactive | 43.6 µM (active) | inactive |  | inactive | inactive |  |  | inactive |  | inactive | inactive | inactive | 
NC(N)=N/N=C/c1c(Cl)cccc1Cl | inactive | inactive | inactive |  |  |  | inactive | inactive |  | inactive | inactive | inactive | inactive |  | inactive |  |  |  | 23.7 µM (active)
CC(=O)/C(C)=C/C1C(C)=CCCC1(C)C (stereo not given) | 17.4 µM (active) | inactive | inactive |  |  | inactive | 17.4 µM (active) | inactive |  | inactive | inactive | inactive | 15.5 µM (active) | inactive | inactive | inactive | inactive | inactive | 
CN(C)CCCOc1nn(Cc2ccccc2)c2ccccc12 | inactive |  | inactive |  |  |  | inactive | inactive |  | inactive |  | inactive | inactive | inactive | inactive | inactive | inactive | inactive | 
CCOC(=O)CC(=O)c1cc(F)c(Cl)nc1Cl |  | inactive | inactive | inactive | inactive |  |  | inactive | inactive | inactive |  | inactive |  | inactive | inactive | inactive | inactive | inactive | 
CC(C)CCCC(C)CCO (stereo not given) | inactive |  | inactive |  | inactive | inactive | inactive | inactive |  | inactive | inactive | inactive | inactive | inactive | inactive | inactive | inactive |  | inactive
CC[C@H](C)[C@H](N)C(=O)O | inactive | inactive | inactive | inactive | inactive | inactive | inactive | inactive | inactive | inactive | inactive | inactive | inactive | inactive | inactive | inactive | inactive |  | 
CC(C)c1ccccc1C(C)C | inactive | inactive | inactive | inactive | inactive | inactive | inactive | inactive | inactive | inactive | inactive | inactive | inactive | inactive | inactive | inactive | inactive |  | 
O=C(O)c1cn(C2CC2)c2cc(Cl)c(F)cc2c1=O |  | inactive | inactive | inactive | inactive |  |  | inactive | inactive | inactive |  |  |  | inactive | inactive | inactive | inactive |  | inactive
O=C(Nc1ccccc1)OCC(CN1CCCCC1)OC(=O)Nc1ccccc1 (stereo not given) | inactive | inactive | inactive |  |  | inactive | inactive |  |  | inactive |  |  | inactive | inactive | inactive |  | inactive | inactive | 
CCN(CC)C(C)CN1c2ccccc2Sc2ccccc21 (stereo not given) | inactive | inactive | inactive | inactive | inactive | inactive | inactive | inactive | inactive | inactive |  | inactive | inactive | inactive | inactive | inactive | inactive |  | 
C=CC(=O)OCC(C)OCC(C)OCC(C)OC(=O)C=C (stereo not given) | inactive | inactive | 54.9 µM (active) | 54.9 µM (active) | 49 µM (active) | inactive | 54.9 µM (active) | inactive | 54.9 µM (active) |  | 43.6 µM (active) | inactive | inactive | inactive | inactive | inactive | inactive | inactive | 
CN1CCC(=C2c3ccccc3C=Cc3ccccc32)CC1 | inactive |  | inactive |  | 26.8 µM (active) | inactive | inactive | inactive | 26.8 µM (active) | inactive | inactive | inactive | inactive |  | inactive | inactive | inactive | inactive | 
CCOC(=O)C1=C(C)NC(C)=C(C(=O)OC)C1c1cccc([N+](=O)[O-])c1 (stereo not given) | inactive | inactive |  | inactive | inactive | 5.35 µM (active) | inactive | inactive | inactive |  |  |  | inactive | 7.56 µM (active) | inactive | inactive | inactive |  | 
